Assay outcomes: PubChem, several laboratories
ZTA DNA inh = counter-screen for EBNA-1 inhibitors: inhibitors of Epstein-Barr virus ZTA | inhibition, % at 11 µM | ZTA-DNA binding, fluorescence polarization | P03206 | actives 0.15% (n = 320,000); in the data active = inhibition above about 33%
Rpn11 block = Rpn11 (PSMD14) deubiquitinase inhibitors, primary screen, biochemical, fluorescence polarization, uHTS; human 26S proteasome, Ub4-pepOG fluorescence polarization; 20S core pre-blocked with epoxomicin; inhibition, % at 20 µM; actives 0.59% (n = 360,000); AID 588493, 2011;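 active = inhibition at 20 µM, scaled to each plate's controls, above about 33%, limit read from the data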
dFosB activator = activators of delta FosB homodimer, primary screen, biochemical, fluorescence polarization, TAMRA-CDK5 oligo, single point | actives 0.99% (n = 340,000) | purified delta FosB; percent of positive-control signal above neutral wells | AID 493131, 2011 | activation, % at 25 µM;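 active = mean activation above about 17%, with every replicate also reaching it, limit read from the data, passing the limit was not always enough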
Target sequence (P13346 whole entry, looked up): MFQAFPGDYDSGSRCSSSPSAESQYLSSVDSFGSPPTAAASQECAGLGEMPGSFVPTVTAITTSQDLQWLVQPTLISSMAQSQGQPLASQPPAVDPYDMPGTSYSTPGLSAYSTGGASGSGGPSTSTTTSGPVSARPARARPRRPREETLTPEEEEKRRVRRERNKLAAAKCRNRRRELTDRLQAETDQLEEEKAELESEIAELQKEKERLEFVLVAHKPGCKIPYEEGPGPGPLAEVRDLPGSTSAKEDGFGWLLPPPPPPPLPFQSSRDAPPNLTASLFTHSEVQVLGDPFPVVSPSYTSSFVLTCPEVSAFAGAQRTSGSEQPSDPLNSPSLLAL
EBNA-1 inh = EBNA-1 DNA-binding inhibitors, primary screen, biochemical, fluorescence polarization; inhibition, % at 14.8 µM; actives 0.34% (n = 300,000); AID 1950, 2009; in the data active = inhibition above about 28%
NR3A LBD binder = binders of NR3A ligand-binding domain, primary screen, biophysical, differential scanning fluorimetry, uHTS; Glutamate receptor ionotropic, NMDA 3A (GRIN3A) ligand-binding domain; NR3A LBD differential scanning fluorimetry, Tm shift; 0% = protein alone, 100% = glycine-bound protein; actives 2.5% (n = 340,000); Tm shift relative to glycine control, % at 25 µM;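 active = melting temperature shift of at least 10% of the positive control shift, at one fixed dose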
TPT1 inhibitor = Candida albicans TPT1 enzyme inhibitors, primary screen, biochemical, fluorescence polarization | recombinant caTPT1, FP RNA substrate dephosphorylation | actives 0.81% (n = 300,000) | AID 1962, 2009 | tRNA 2'-phosphotransferase TPT1 (Candida albicans SC5314) | inhibition, % at 5 µM;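 active = inhibition above the mean of all tested compounds plus 3 SD, set per screening campaign, cut at about 24% in these data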;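 note: plate controls were DMSO alone for no effect and ferristatin control at 100 nM for full effect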
caTPT1 confirm = Candida albicans TPT1 inhibitors, confirmation, biochemical, fluorescence polarization, triplicate; shares compounds with TPT1 inhibitor; actives 74% (n = 2,400); AID 2149, 2009; inhibition, % at 5 µM; recombinant caTPT1, RNase T1 coupled;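 active = inhibition above the primary screen limit, the mean inhibition of all tested compounds plus 3 SD, cut at about 25% in these data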
RNase T1 counter = RNase T1 inhibitors, counter-screen for TPT1 inhibitor project, biochemical, fluorescence polarization. actives 83% (n = 2,400). RNase T1 cleavage, 1536-well. shares compounds with TPT1 inhibitor. inhibition, % at 5 µM. AID 2153, 2009;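 active = inhibition above the solvent-only control well mean plus 3 SD, limit set per screening run, cut at about 23% in these data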;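 note: plate controls were DMSO wells with enzyme for no effect and wells without RNase T1 for full effect; inhibitors block cleavage so intact labeled substrate keeps polarization high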
Target sequence (P00651 whole entry, looked up): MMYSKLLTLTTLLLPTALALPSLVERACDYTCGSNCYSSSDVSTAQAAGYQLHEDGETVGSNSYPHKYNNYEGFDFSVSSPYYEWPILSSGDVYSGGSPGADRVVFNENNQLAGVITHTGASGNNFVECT
Starred values were filed as active, the others as inactive; u = inconclusive; x = no result given; + = active, no number. Sampled rows, rich in hits. Any-hit rate of the full collection: about 4.5%.

SMILES	ZTA DNA inh	Rpn11 block	dFosB activator	EBNA-1 inh	NR3A LBD binder	TPT1 inhibitor	caTPT1 confirm	RNase T1 counter
O=C1/C(=C\c2ccco2)CCC/C1=C\c1ccco1	5	x	5	-5	7	55*	65*	72*
CCCCN1C(=O)NC(NC(=O)c2ccco2)(C(F)(F)F)C1=O (stereo unspecified)	-8	2	4	0	-1	0	x	x
O=[N+]([O-])C(/C=C(\Cl)[N+](=O)[O-])=C(N1CCCCC1)N1CCCCC1	7	1	1	4	1	35*	42*	58*
Cc1cc2oc3c(c(=O)c2cc1C)C(c1ccc(F)cc1)N(CCCN1CCOCC1)C3=O (stereo unspecified)	3	2	u	-16	-1	-3	x	x
Cc1cccc(-n2c(C)cc(C)c(C#N)c2=O)c1	-9	4	1	-9	-2	-6	x	x
CCCCCCc1cc2cc(-c3nnc(-c4cc(OC)c(OC)c(OC)c4)o3)c(=O)oc2cc1O	15	x	x	10	-4	118*	130*	121*
O=C(O)C(=O)/C(=C\c1cccc(Cl)c1)c1ccc2ccccc2n1	2	27	2	3	-5	30*	42*	58*
O=C1/C(=C/c2cccs2)CCC/C1=C\c1cccs1	12	7	-16	6	0	11	x	x
CCN(CC)CCCNC(=O)c1cc2c(-c3cccc(OC)c3)nn(C)c2s1	2	-7	-42	2	11*	37*	4	5
CN(C)c1ccc(/C=C2\SC(=O)N(CCc3nnc(N)s3)C2=O)cc1	-23	x	-5	-8	-1	100*	92*	102*
N#CC1C(C#N)N2CCCN2C1c1ccc(Br)cc1 (stereo unspecified)	-8	-1	-2	-2	0	4	x	x
Cn1nc(C(=O)NCC(=O)Nc2ccc(F)c(F)c2F)c2ccccc2c1=O	12	-2	4	x	3	x	x	x
COC(=O)c1cccc(NC(=O)Nc2ccc(Cl)cc2Cl)c1	-8	4	-1	6	7	1	x	x
O=C1N(Cc2cccc(Cl)c2)C[C@@H]2C[C@@H](c3cccc4ncccc34)N3CCC[C@@]123	-13	-1	-1	-6	-1	0	x	x
Cc1cccc(CN2C(=O)N/C(=C/c3ccc(C)s3)C2=O)c1	-1	x	0	6	0	98*	87*	95*
O=C1/C(=C/C=C/c2ccco2)SC(=S)N1NS(=O)(=O)c1ccccc1	70*	x	-14	44*	-1	85*	67*	34*
Cn1c(=NC(=O)CS(=O)(=O)c2ccccc2)sc2cc([N+](=O)[O-])ccc21	-2	4	-3	1	-1	-2	x	x
Cc1cc(NC(=O)COC(=O)C2CC(=O)N(c3cccc(Cl)c3)C2)no1 (stereo unspecified)	-19	2	-4	0	0	-3	x	x
N#CCC(=O)N/N=C/c1ccc(N2N=C(c3ccccc3)CC2c2ccccc2)cc1 (stereo unspecified)	7	x	2	1	7	51*	67*	78*
O=C(Nc1ccccc1)c1ccc(NCCc2ccccc2)c([N+](=O)[O-])c1	-6	x	-5	9	0	45*	105*	115*
CN(C)S(=O)(=O)c1cc(NC(=O)CN2CCCc3ccccc32)ccc1Cl	-4	x	0	6	-2	46*	51*	61*
CCc1ccc2[nH]c(O)c(N=Nc3nc(-c4ccccc4)cs3)c2c1	4	33	-13	-8	-1	43*	26*	40*
O=C(N/N=C/c1ccccn1)c1sc2ccccc2c1Cl	-2	22	-49	1	-3	-1	x	x
Cc1nnsc1C(=O)Nc1ccc(Cl)cc1	-5	-8	2	-2	0	2	x	x
O=C(O)CN1C(=O)/C(=C\c2cn(CC(=O)N3CCOCC3)c3ccccc23)SC1=S	18	x	-16	5	3	181*	150*	144*
SMILES	ZTA DNA inh	Rpn11 block	dFosB activator	EBNA-1 inh	NR3A LBD binder	TPT1 inhibitor	caTPT1 confirm	RNase T1 counter
CCOCCn1c(=NC(=O)c2ccc(S(=O)(=O)N3CCOCC3)cc2)sc2cc(S(N)(=O)=O)ccc21	15	0	-5	1	-8	1	x	x
CCOCCCNc1nc2c(C)cccn2c(=O)c1/C=C1\SC(=S)N(C(C)CC)C1=O (stereo unspecified)	11	x	u	9	-8	135*	157*	145*
CCN1/C(=C/c2ccc3cccc(C)c3[n+]2CC)Sc2ccccc21	7	75*	66*	-10	-1	60*	66*	76*
S=C(NCCCN1CCOCC1)NN=C1c2ccccc2-c2ccccc21	x	2	x	x	x	x	x	x
O=[N+]([O-])c1ccc(N/N=C/C=C/c2ccco2)cc1	2	x	-7	0	41*	119*	123*	122*
COC1OC2COC(c3ccccc3)OC2C(NC(C)=O)C1OC(C)=O (stereo unspecified)	x	0	x	x	x	x	x	x
N#CCc1nc2ccc(S(=O)(=O)N3CCOCC3)cc2s1	20	x	-6	4	0	85*	62*	76*
CCCn1c2c(c(O)c(C(=O)NC)c1=O)CCCC2	-2	34	-10	-7	0	38*	9	16
O=C1S/C(=C\c2ccc(N3CCOCC3)o2)C(=O)N1c1ccccc1	3	x	-22	-2	-1	+	185*	166*
Cc1ccc(-c2nnn(CC(=O)N3CCCCC3)n2)cc1	5	-5	-2	-21	-2	2	x	x
CCN(CC)CCCNc1nc(-c2ccccc2)nc2ccccc12	-1	-2	-10	14	0	0	x	x
CCn1c(CCNC(=O)c2ccc(Cl)c(Cl)c2)nnc1SCCOc1ccc(OC)cc1	-5	-5	-13	8	-8	25*	4	7
COc1cccc(OC)c1C(=O)NC(=S)Nc1cccc(NC(=O)c2ccco2)c1	-9	7	1	-12	-1	1	x	x
